For 37 compounds, habituation results are on record in the supplement of paper PMC9950053.

Structures can show the parent of a compound that is named as a salt.

The test relates to Danio rerio larvae (5 dpf). Kind of test: habituation (activity change first vs second 5 min of 1-s interval sound, period 17) minus DMSO control (percentage points); higher = larger habituation measure than DMSO larvae. The settings on record: 10 µM; exposure time: 3 h pre-incubation + 3 h imaging. The protocol:
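Wild-type 5 dpf zebrafish larvae (n=48 per drug, 96-well plates, 28.5 °C) were exposed to Tocris FDA-approved library compounds at 10 µM (0.1% DMSO) for 3 h before and 3 h during imaging. Images were taken every 6 s during visual and acoustic stimuli, and larvae were tracked with Z-LaP Tracker. Each measure is the treated-group mean minus the DMSO control mean (n=844), in percentage points. This mapping covers compounds with 5-character plate codes.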
In the case of `OC(c1cc(C(F)(F)F)nc2c(C(F)(F)F)cccc12)C1CCCCN1` (configuration not stated) [Mefloquine hydrochloride], the habituation is 3.04. As for `CC(=O)Oc1cc2c(s1)CCN(C(C(=O)C1CC1)c1ccccc1F)C2` (configuration not stated) [Prasugrel], the figure is 0.528; as for `CCCC1O[C@@H]2C[C@H]3[C@@H]4CCC5=CC(=O)C=C[C@]5(C)[C@H]4[C@@H](O)C[C@]3(C)[C@]2(C(=O)CO)O1` (some centres not stated) [Budesonide], -1.55; as for `C[C@H]1O[C@H](O[C@H]2[C@H](O)[C@@H](O)[C@@H](O[C@H]3[C@H](O)[C@@H](O)C(O)O[C@@H]3CO)O[C@@H]2CO)[C@H](O)[C@@H](O)[C@@H]1N[C@H]1C=C(CO)[C@@H](O)[C@H](O)[C@H]1O` (some centres not stated) [Acarbose], 1.19.

Regarding `CNCc1ccc(-c2[nH]c3cc(F)cc4c3c2CCNC4=O)cc1` [Rucaparib camsylate], the habituation was found to be 5.03. For the compound `O=C(O)C[C@H](O)C[C@H](O)/C=C/c1c(C2CC2)nc2ccccc2c1-c1ccc(F)cc1` [Pitavastatin calcium], the habituation was -5.34. As for `CN[C@H]1CC[C@@H](c2ccc(Cl)c(Cl)c2)c2ccccc21` [Sertraline hydrochloride], the figure is -8.76; as for `COCCc1ccc(OCC(O)CNC(C)C)cc1` (configuration not stated) [Metoprolol tartrate], -3.41; as for `CCc1nc(N)nc(N)c1-c1ccc(Cl)cc1` [Pyrimethamine], 3.38.

On to `OCc1cc(C(O)CNCCCCCCOCCCCc2ccccc2)ccc1O` (configuration not stated) [Salmeterol xinafoate], for which the habituation was -0.659. The same measure for `OCCN1C[C@H](O)[C@@H](O)[C@H](O)[C@H]1CO` [Miglitol]: -1.71.

For `CCCCCCCN(CC)CCCC(O)c1ccc(NS(C)(=O)=O)cc1` (configuration not stated) [Ibutilide hemifumarate], the habituation was -0.126. As for `CN(C)C(=N)NC(=N)N` [Metformin hydrochloride], the figure is 2.17. In the case of `CC(=O)Nc1ccc(O)cc1` [Acetaminophen], the habituation was -1.62. For `COc1cc(N)c(Cl)cc1C(=O)NC1CCN(CCCOc2ccc(F)cc2)CC1OC` (configuration not stated) [Cisapride], the habituation was 4.4. The same measure for `COc1ccccc1Oc1c(NS(=O)(=O)c2ccc(C(C)(C)C)cc2)nc(-c2ncccn2)nc1OCCO` [Bosentan]: 4.58; for `Cc1cc2c(s1)Nc1ccccc1N=C2N1CCN(C)CC1` [Olanzapine]: 0.758. For `COc1ccccc1OCC(O)CN1CCN(CC(=O)Nc2c(C)cccc2C)CC1` (configuration not stated) [Ranolazine dihydrochloride], the habituation is -2.2. Turning to `N#Cc1ccc2[nH]cc(CCCCN3CCN(c4ccc5oc(C(N)=O)cc5c4)CC3)c2c1` [Vilazodone hydrochloride], the habituation was -2.05. With `CC(C)OC(=O)C(C)(C)Oc1ccc(C(=O)c2ccc(Cl)cc2)cc1` [Fenofibrate], the habituation is -2.39. Turning to `O=c1n(CCCN2CCN(c3cccc(Cl)c3)CC2)nc2ccccn12` [Trazodone hydrochloride], the habituation is -12.5. The same measure for `N#C[C@@H]1C[C@@H]2C[C@@H]2N1C(=O)[C@@H](N)C12CC3CC(CC(O)(C3)C1)C2` [Saxagliptin hydrochloride]: 2.76. For the compound `C[C@@H]1C[C@H]2[C@@H]3CCC4=CC(=O)C=C[C@]4(C)[C@@]3(F)[C@@H](O)C[C@]2(C)[C@@]1(O)C(=O)CO` [Dexamethasone], the habituation was 2.24. As for `CN(C)CCc1c[nH]c2ccc(C[C@H]3COC(=O)N3)cc12` [Zolmitriptan], the habituation is -0.595. As for `C#CCN[C@@H]1CCc2ccccc21` [Rasagiline mesylate], the figure is 3.64; as for `CNS(=O)(=O)Cc1ccc2[nH]cc(CCN(C)C)c2c1` [Sumatriptan succinate], 2.06; as for `COc1cc2nccc(Oc3ccc(NC(=O)C4(C(=O)Nc5ccc(F)cc5)CC4)cc3)c2cc1OC`, -4.58.

With `COc1cc([C@@H]2c3cc4c(cc3[C@@H](O[C@@H]3O[C@@H]5CO[C@@H](C)O[C@H]5[C@H](O)[C@H]3O)[C@H]3COC(=O)[C@H]23)OCO4)cc(OC)c1O` [Etoposide], the habituation stood at 1.7.

On to `CCCc1nn(C)c2c(=O)[nH]c(-c3cc(S(=O)(=O)N4CCN(C)CC4)ccc3OCC)nc12` [Sildenafil citrate], for which the habituation was -2.72. Turning to `CC(C)COCC(CN(Cc1ccccc1)c1ccccc1)N1CCCC1` (configuration not stated) [Bepridil hydrochloride], the habituation was -5.91. The same measure for `Clc1ccc2nsnc2c1NC1=NCCN1` [Tizanidine hydrochloride]: -2.36; for `CC(C)(C(=O)O)c1ccc(C(O)CCCN2CCC(C(O)(c3ccccc3)c3ccccc3)CC2)cc1` (configuration not stated) [Fexofenadine hydrochloride]: 3.94; for `CNC(=O)c1cc(Oc2ccc(NC(=O)Nc3ccc(Cl)c(C(F)(F)F)c3)cc2)ccn1` [Sorafenib]: -9.55. The same measure for `CC[C@H]1OC(=O)[C@H](C)[C@@H](O[C@H]2C[C@@](C)(OC)[C@@H](O)[C@H](C)O2)[C@H](C)[C@@H](O[C@@H]2O[C@H](C)C[C@H](N(C)C)[C@H]2O)[C@](C)(O)C[C@@H](C)CN(C)[C@H](C)[C@@H](O)[C@]1(C)O` [Azithromycin]: 3.26; for `NC(=O)OCC(COC(N)=O)c1ccccc1` [Felbamate]: 2.5; for `O=C1CCc2ccc(OCCCCN3CCN(c4cccc(Cl)c4Cl)CC3)cc2N1` [Aripiprazole]: -7.85.

Regarding `NS(=O)(=O)c1cc2c(cc1Cl)NC(C1CC3C=CC1C3)NS2(=O)=O` (configuration not stated) [Cyclothiazide], the habituation is 1.92.
